# Measured values: PubChem BioAssay (EPA / NIEHS)
# Records with an inconclusive call do not appear. Calls of active or inactive are those of the source. How the source made its calls, unless noted: active means hit-call score of the fitted dose curve at least 0.9, where 1 is the maximum; inconclusive means response in the unintended direction; inactive means score below 0.9.
# Tests used:
# [1] = TOX21_PR_BLA_Followup_Agonist_viability: Viability Assessment in the Tox21 HEK293 Progesterone Receptor (PR) Agonism Beta-lactamase Follow-Up Assay (AID 2283935);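 further: signal loss means lower viability so actives are cytotoxic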
# How it was run: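 Cells were plated in medium with 2% charcoal-stripped FBS and rested 6 hr. Compounds in DMSO were then added for 16 hr at 37C, followed by the FRET substrate step and CellTiter-Glo luminescence after 30 min.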
# [2] = TOX21_PR_BLA_Followup_Antagonist_viability: Viability Assessment in the Tox21 HEK293 Progesterone Receptor (PR) Antagonism Beta-lactamase Follow-Up Assay (AID 2283936);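 further: cells exposed to compound with R5020 agonist for 16 h; hits lower the luminescence signal meaning cytotoxicity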
# How it was run: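 PR-UAS-bla HEK293T cells in medium with 2% charcoal-stripped FBS were treated with compounds plus R5020 for 16 hr at 37C. After the beta-lactamase read, CellTiter-Glo was added to the same wells and luminescence read after 30 min at room temperature.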
# PGR (gene 5241) [3] = target: PGR (gene 5241) (UniProt P06401); experiment: TOX21_PR_LUC_Followup_Agonist: Tox21 HEK293 Progesterone Receptor (PR) Agonism Luciferase Follow-Up Assay (AID 2283937; active means hit-call score of the fitted dose curve at least 0.9, where 1 is the maximum; inactive means score below 0.9)
# How it was run: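 Seed HEK293-PR-A-luc cells, wait 5 h, add compounds in DMSO, incubate 16 h at 37C, add ONE-Glo, read luminescence after 30 min. Activity is increase over DMSO controls; run with a viability counter-screen.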
# PGR (gene 5241) [4] = target: PGR (gene 5241) (UniProt P06401); experiment: TOX21_PR_LUC_Followup_Antagonist: Tox21 HEK293 Progesterone Receptor (PR) Antagonism Luciferase Follow-Up Assay (AID 2283938);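 further: curve fitted upward as signal gain over DMSO baseline despite antagonist label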
# How it was run: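 Luminescence from ONE-Glo was measured 30 min after reagent addition, following 16 h exposure of HEK293-PR-A-luc cells (3,000/well, plated 5 h earlier) to DMSO-dissolved compounds at 37C; DMSO served as baseline.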
# [5] = target: Thyroid hormone receptor alpha (Rattus norvegicus) + Thyroid hormone receptor beta (Rattus norvegicus) (UniProt P18113+P63059); experiment: TOX21_TR_LUC_GH3_Agonist_Followup: Tox21 GH3 Thyroid Hormone Receptor Agonism Luciferase Follow-Up Assay (AID 2283939)
# How it was run: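 Agonist-mode confirmatory run: 15 concentrations (5 nM to 92 uM final) on GH3 rat pituitary cells, 24 h at 37C/5% CO2, T3 as positive control. Luminescence read with ONE-Glo after 30 min.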
# [6] = TOX21_PR_LUC_Followup_Antagonist_viability: Viability Assessment in the Tox21 HEK293 Progesterone Receptor (PR) Antagonism Luciferase Follow-Up Assay (AID 2283940)
# How it was run: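 HEK293-PR-A-luc, 3,000 cells/well; 5 h at 37C/0% CO2; compound pin transfer; 16 h incubation; CellTiter-Glo ATP luminescence, signal loss = cytotoxicity.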
# [7] = TOX21_PR_LUC_Followup_Agonist_viability: Viability Assessment in the Tox21 HEK293 Progesterone Receptor (PR) Agonism Luciferase Follow-Up Assay (AID 2283941);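 further: loss of signal means cytotoxicity so actives lower viability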
# How it was run: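 Multiplexed viability endpoint of the PR agonist luciferase follow-up: HEK293-PR-A-luc cells treated 16 h at 37C, with viability scored as decrease in CellTiter-Glo ATP signal.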
# THRA (gene 7067) = THRA (gene 7067) (UniProt P10827); experiment: TOX21_TRA_COA_Agonist_Followup_ratio: Tox21 Thyroid Hormone Receptor alpha Agonism through Coactivator Recruitment Follow-Up Assay, Ratio (AID 2283948; active means hit-call score of the fitted dose curve at least 0.9, where 1 is the maximum; inactive means score below 0.9)
# How it was run: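 Cell-free TR-FRET coactivator recruitment: GST-tagged TRα LBD (2.5 nM) with 0.10% BSA was incubated with compound, then fluorescein-SRC-2 peptide (200 nM) and Tb-anti-GST antibody (2 nM) added. 520:495 nm ratio normalized to DMSO (0%) and T3 (100%).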
# THRB (gene 7068) = THRB (gene 7068) (UniProt P10828); experiment: TOX21_TRB_COA_Agonist_Followup_ratio: Tox21 Thyroid Hormone Receptor beta Agonism through Coactivator Recruitment Follow-Up Assay, Ratio (AID 2283963; active means hit-call score of the fitted dose curve at least 0.9, where 1 is the maximum; inactive means score below 0.9)
# From the text: TOX21_TRb_COA_Agonist_Followup is a secondary assay for specificity for the TOX21_TR_GH3_LUC_Agonist assay. The LanthaScreen TR-FRET TR coactivator assay kits were used to determine TR activity in a cell-free functional assay. A time-resolved fluorescence resonance energy transfer (TR-FRET) signal was indicative of coactivator (SRC-2) recruitment.TOX21_TRB_COA_Agonist_Followup_ratio is assay component calculated in the TOX21_TRB_COA_Agonist_Followup assay. The TR-FRET ratio of acceptor emission (ch2) to donor emission (ch1) is indicative of the resonance energy transfer to the fluorescein tag on the coactivator peptide following recruitment to the receptor.Data from the assay component TOX21_TRB_COA_Antagonist_Followup_ratio was analyzed into 1 assay endpoint. This assay endpoint, TOX21_TRB_COA_Antagonist_Followup_ratio, was analyzed in the positive analysis fitting direction relative to DMSO as the negative control and baseline of activity. Using a type of inducible reporter, gain-of-signal activity can be used to understand changes in the reporter gene as they relate to the gene THRB. Furthermore, this assay endpoint can be referred to as a primary readout, because this assay has produced multiple assay endpoints and this ratio serves a reporter gene function to understand target activity. […]
# [8] = target: Retinoic acid receptor RXR-alpha (Homo sapiens) (UniProt P19793); experiment: TOX21_TR_RXR_BLA_Agonist_Followup_ratio: Tox21 Thyroid Hormone Receptor beta Retinoid X Receptor alpha (RXRa) Agonism Beta-lactamase (BLA) Follow-Up Assay, Ratio (AID 2283968)
# How it was run: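 Cells were first allowed to attach for 5 h, after which compounds in DMSO were pinned at 11 concentrations and incubated 16 h at 37C. LiveBLAzer CCF4-AM substrate was then added for 2 h at room temperature before reading 460 and 530 nm fluorescence.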
# Sequence of THRA (gene 7067) (P10827 whole entry, looked up, the tested form may be a part): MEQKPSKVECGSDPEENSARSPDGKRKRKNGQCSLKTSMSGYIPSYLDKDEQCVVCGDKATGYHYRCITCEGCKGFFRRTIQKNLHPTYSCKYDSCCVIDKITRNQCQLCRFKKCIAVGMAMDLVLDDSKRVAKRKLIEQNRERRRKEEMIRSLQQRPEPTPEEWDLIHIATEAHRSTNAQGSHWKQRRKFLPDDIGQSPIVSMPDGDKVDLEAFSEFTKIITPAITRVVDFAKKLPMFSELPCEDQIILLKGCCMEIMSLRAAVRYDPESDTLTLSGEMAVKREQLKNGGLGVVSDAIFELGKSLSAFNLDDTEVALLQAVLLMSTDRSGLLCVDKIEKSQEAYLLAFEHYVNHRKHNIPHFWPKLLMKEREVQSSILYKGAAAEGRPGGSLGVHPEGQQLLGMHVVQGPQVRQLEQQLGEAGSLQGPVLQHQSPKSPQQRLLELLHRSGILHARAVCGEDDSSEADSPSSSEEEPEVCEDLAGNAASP
# Sequence of THRB (gene 7068) (P10828 whole entry, looked up): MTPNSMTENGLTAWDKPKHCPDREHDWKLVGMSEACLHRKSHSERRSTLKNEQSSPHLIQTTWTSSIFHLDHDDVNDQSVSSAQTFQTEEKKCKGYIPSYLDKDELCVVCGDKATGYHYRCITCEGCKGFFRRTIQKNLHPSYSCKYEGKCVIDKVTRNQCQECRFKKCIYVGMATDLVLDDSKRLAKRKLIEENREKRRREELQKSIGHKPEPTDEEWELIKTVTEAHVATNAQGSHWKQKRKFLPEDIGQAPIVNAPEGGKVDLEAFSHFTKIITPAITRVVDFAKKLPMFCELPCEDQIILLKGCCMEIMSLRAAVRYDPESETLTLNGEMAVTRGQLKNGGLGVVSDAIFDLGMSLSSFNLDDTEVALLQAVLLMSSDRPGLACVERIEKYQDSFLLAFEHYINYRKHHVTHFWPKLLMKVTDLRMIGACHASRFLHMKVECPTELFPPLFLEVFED
# Sequence of PGR (gene 5241) (P06401 whole entry, looked up): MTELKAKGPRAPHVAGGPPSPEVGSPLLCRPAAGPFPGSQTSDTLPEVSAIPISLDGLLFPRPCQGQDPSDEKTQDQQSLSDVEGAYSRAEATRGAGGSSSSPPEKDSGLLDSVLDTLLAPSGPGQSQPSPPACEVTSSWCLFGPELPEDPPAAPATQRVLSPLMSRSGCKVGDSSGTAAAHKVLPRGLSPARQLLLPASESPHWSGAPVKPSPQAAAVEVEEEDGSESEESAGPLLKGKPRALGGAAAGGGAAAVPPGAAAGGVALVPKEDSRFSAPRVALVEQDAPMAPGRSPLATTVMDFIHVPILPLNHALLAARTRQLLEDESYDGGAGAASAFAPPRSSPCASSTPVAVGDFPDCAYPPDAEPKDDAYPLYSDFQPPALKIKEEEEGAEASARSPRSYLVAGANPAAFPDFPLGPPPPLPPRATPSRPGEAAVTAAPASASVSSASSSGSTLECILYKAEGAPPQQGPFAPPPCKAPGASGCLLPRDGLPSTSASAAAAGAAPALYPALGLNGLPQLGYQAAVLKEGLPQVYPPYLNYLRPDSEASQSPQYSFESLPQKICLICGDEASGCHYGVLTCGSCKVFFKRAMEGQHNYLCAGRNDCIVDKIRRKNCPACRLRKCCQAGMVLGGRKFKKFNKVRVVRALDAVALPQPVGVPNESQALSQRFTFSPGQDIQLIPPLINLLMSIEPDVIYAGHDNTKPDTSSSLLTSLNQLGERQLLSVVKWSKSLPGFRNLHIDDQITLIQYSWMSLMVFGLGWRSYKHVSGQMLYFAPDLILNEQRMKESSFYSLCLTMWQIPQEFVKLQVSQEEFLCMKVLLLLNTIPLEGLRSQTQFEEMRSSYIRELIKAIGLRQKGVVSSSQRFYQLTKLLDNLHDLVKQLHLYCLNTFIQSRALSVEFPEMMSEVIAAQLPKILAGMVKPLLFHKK
# Sequence of Retinoic acid receptor RXR-alpha (Homo sapiens) (P19793 whole entry, looked up): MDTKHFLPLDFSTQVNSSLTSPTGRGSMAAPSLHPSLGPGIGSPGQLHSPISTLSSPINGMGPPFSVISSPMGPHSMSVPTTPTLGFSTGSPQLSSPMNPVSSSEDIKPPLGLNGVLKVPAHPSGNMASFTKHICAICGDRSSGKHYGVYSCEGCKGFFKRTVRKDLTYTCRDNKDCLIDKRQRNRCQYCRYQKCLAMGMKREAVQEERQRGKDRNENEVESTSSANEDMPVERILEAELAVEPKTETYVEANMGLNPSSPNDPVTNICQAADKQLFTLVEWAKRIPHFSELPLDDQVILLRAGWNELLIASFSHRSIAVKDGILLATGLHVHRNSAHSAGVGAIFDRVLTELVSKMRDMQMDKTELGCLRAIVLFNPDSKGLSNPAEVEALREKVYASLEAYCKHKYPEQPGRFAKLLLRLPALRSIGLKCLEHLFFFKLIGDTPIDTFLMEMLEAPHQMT
# Sequence of Thyroid hormone receptor alpha (Rattus norvegicus) + Thyroid hormone receptor beta (Rattus norvegicus) (P63059 whole entry, looked up): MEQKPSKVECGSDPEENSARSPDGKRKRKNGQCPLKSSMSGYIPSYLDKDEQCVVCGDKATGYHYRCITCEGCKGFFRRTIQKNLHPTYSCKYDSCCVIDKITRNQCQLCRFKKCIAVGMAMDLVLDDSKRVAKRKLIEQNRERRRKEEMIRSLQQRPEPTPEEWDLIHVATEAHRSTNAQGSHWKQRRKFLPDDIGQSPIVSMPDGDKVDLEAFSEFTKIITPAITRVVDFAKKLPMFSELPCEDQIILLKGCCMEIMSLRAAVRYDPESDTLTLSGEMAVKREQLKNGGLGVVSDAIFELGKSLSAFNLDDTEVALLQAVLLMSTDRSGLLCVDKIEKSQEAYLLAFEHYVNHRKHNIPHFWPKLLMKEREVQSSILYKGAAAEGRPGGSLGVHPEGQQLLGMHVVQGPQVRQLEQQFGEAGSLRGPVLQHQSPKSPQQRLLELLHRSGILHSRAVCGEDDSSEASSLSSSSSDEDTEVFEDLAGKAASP
# Sequence of Thyroid hormone receptor alpha (Rattus norvegicus) + Thyroid hormone receptor beta (Rattus norvegicus) (P18113 whole entry, looked up): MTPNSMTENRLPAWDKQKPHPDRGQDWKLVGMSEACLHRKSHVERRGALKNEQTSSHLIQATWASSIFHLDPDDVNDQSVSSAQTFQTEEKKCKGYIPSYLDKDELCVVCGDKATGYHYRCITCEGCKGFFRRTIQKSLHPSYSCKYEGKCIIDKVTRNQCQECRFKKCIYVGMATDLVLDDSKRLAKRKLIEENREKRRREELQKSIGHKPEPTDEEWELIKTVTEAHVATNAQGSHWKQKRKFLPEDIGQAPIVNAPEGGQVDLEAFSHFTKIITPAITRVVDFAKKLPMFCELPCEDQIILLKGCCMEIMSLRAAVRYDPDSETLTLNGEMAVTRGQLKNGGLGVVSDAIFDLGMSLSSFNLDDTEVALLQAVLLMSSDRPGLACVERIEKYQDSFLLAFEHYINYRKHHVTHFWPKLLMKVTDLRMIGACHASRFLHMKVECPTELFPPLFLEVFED
Structure (SMILES),outcome [1],outcome [2],outcome (PGR (gene 5241) [3]),AC50 (PGR (gene 5241) [4]),outcome [5],outcome [6],outcome [7],outcome (THRA (gene 7067)),outcome (THRB (gene 7068)),outcome [8]
O=C(c1ccccc1)c1ccc(O)cc1O,inactive,inactive,inactive,33.5 µM (active),inactive,inactive,inactive,inactive,inactive,inactive
C[C@]12CC[C@H]3C(=CCc4cc(O)ccc43)[C@@H]1CCC2=O,–,–,–,–,–,–,–,inactive,inactive,–
